Screening results deposited in PubChem BioAssay by several laboratories.
BoNT F protease: blocks Botulinum neurotoxin F light chain protease | Multiplex microsphere protease cleavage assay, flow cytometry | 360,000 compounds, 0.22% hits | inhibition, % at 10 µM | AID 588497; in the data active = inhibition above about 35%, passing the limit was not always enough; inconclusive = no clear call, values can overlap the other calls; also: plate controls were buffer without enzyme for full effect and enzyme alone for no effect
BoNT-A LC inh2: blocks Botulinum neurotoxin A light chain protease; multiplex microsphere protease substrate cleavage, flow cytometry; inhibition, % at 10 µM; 360,000 compounds, 0.17% hits; AID 588499; also: plate controls were buffer without enzyme for full effect and enzyme alone for no effect
MazF activator: MazEF (E. coli) toxin RNase activation | P0AE70 | FAM/BHQ RNA-DNA oligo cleavage fluorescence, 5 h | activation, % at 20 µM | 350,000 compounds, 0.32% hits | AID 504720; in the data active = activation above about 50%
Autofluor counter: flagged as autofluorescent in microsphere protease counterscreen; compound autofluorescence counterscreen, microsphere flow cytometry; active compounds read high; fluorescence intensity (test concentration not listed); 360,000 compounds, 3.1% hits; AID 624483; in the data active = fluorescence intensity above about 16000; inconclusive = no clear call, values can overlap the other calls
Anthrax LF prot: blocks Bacillus anthracis lethal factor protease | 360,000 compounds, 0.12% hits | multiplex microsphere protease cleavage assay, LF | P15917 | inhibition, % at 10 µM; also: plate controls were buffer without enzyme for full effect and enzyme alone for no effect
Target sequence (P15917 whole entry, looked up): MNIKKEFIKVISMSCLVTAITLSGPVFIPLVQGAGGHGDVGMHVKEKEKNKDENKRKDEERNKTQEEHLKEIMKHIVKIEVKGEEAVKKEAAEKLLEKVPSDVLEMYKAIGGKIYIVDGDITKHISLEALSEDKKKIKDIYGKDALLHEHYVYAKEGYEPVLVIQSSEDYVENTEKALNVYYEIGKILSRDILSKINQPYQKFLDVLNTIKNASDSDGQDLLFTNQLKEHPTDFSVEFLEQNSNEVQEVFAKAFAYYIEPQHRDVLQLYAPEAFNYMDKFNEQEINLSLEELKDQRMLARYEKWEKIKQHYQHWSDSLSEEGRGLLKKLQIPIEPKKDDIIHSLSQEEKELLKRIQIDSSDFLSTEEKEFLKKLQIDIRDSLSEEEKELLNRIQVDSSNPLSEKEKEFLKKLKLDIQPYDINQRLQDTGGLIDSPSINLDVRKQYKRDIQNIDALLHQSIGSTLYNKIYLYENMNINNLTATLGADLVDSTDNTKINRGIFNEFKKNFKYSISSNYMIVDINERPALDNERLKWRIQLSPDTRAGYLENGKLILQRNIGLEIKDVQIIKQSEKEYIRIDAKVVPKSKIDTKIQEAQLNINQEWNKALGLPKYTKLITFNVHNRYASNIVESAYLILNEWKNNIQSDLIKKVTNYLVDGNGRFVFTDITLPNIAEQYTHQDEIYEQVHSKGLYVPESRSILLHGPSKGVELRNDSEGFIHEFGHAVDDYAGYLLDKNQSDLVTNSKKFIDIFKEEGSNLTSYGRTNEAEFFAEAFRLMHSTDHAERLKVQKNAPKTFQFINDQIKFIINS
The depositor's hits bear a star; ? = inconclusive; . = not tested or not shown; + = active, no number. In the library only some 3.7% were active in any assay of this set; here they are far more common. Rule as the data show it, unless noted: active = inhibition above about 30%; inconclusive = no clear call, values can overlap the other calls; inactive = below that.

SMILES | BoNT F protease | BoNT-A LC inh2 | MazF activator | Autofluor counter | Anthrax LF prot
Cc1ccc(NC(=S)NNC(=O)c2ccco2)cc1 | 2 | 2 | 1 | 21506* | 0
O=C(NCc1ccc2c(c1)OCO2)C1CCN(c2ncccn2)CC1 | 0 | ? | -4 | 21984* | 0
CC(C)C1Oc2ccccc2N(CC(=O)N2CCOCC2)C1=O (centres undefined) | 32 | 5 | 8 | 3775 | -5
O=C(Nc1nnc(CCS(=O)(=O)c2ccc3ccccc3c2)s1)c1ccc([N+](=O)[O-])cc1 | -5 | -1 | -5 | 2086 | -1
O=C(NCc1ccccc1)c1cc(=O)nc2sc(-c3ccccc3)nn12 | 0 | -2 | 4 | 23048* | 1
O=C(Nc1ccon1)c1ccc2c(c1)OCO2 | 0 | ? | 0 | 16433* | 2
COc1ccc([C@@H]2[C@H]3C(=O)N(c4cccc(C(F)(F)F)c4)C(=O)[C@H]3ON2C)cc1 | 4 | 2 | 7 | 21509* | -1
CC(C(N)=O)N1C(=O)c2cccc3cccc1c23 (centres undefined) | -4 | 1 | 0 | 23424* | -1
CCCOc1ccc(C(=O)N2CCN(c3ccc(NC(=O)CC)cc3Cl)CC2)cc1 | -4 | ? | 2 | 20982* | 1
Cc1cc(N=Nc2ccccc2)cc(C)c1NC(=O)C(F)(F)F | -4 | 0 | -7 | 2938 | 0
O=C(CCn1c(=O)c2sccc2n(CC(=O)NCc2ccco2)c1=O)NCc1ccccc1 | -9 | -4 | 5 | 24369* | -4
O=C(COC(=O)c1ccccn1)NCc1ccc(Cl)cc1Cl | -7 | -3 | 7 | 9588 | -1
COCCn1c(SCC(=O)N(C)c2c(N)n(Cc3ccccc3)c(=O)[nH]c2=O)nnc1-c1cccc(C)c1 | -10 | -2 | 3 | 6606 | 4
Cc1ccc(CNC(=O)CSc2nnc3n2CCCCC3)cc1 | -2 | 0 | 1 | 3118 | -14
COc1cccc(C(=O)Nc2nnc(SCC(=O)NC3CCCC3)s2)c1 | 0 | 0 | 11 | 5754 | 2
O=C(O)CNc1nc(-c2ccccc2)nc2c1oc1ccccc12 | -9 | 1 | 0 | 4190 | 1
Cc1ccc(-c2nn(C)c(=O)c3ccccc23)cc1CNC(=O)NC1CCCCC1 | 6 | 0 | -27 | 6337 | -9
O=C(CSc1nnc(SCC(=O)NCc2ccc3c(c2)OCO3)s1)NCc1ccc2c(c1)OCO2 | 7 | 0 | 19 | 9095 | 4
C[C@H](NC(=O)c1ccccc1Cl)C(=O)OC(C(=O)Nc1cc(C(F)(F)F)ccc1Cl)c1ccccc1 (some centres undefined) | -18 | 0 | 2 | 2808 | 1
CCOC(=O)Cn1c(CN(Cc2ccccc2)Cc2ccccc2)nc2c1c(=O)n(C)c(=O)n2C | 4 | 3 | -4 | 20766* | -9
O=C(NNC(=O)c1cccnc1SCc1cccc([N+](=O)[O-])c1)c1ccccn1 | -6 | -2 | 2 | 2162 | -5
Cc1ccc(C)c2[nH]c(=O)c(CN(Cc3ccco3)C(=S)NCC3CCCO3)cc12 (centres undefined) | -3 | 0 | 5 | 4447 | -3
O=C(COc1ccccc1)N=C1SC2CS(=O)(=O)CC2N1CCc1ccccc1 (centres undefined) | 4 | 1 | 4 | 5079 | 2
CCn1c(COc2ccc(Cl)c(C)c2)nnc1SCC(=O)N1CCCC1 | -2 | ? | -14 | 20792* | -1
COc1ccc2c(c1)O/C(=C\c1sccc1C)C2=O | 40* | 12 | 1 | 2448 | 1
SMILES | BoNT F protease | BoNT-A LC inh2 | MazF activator | Autofluor counter | Anthrax LF prot
COc1ccc(C(=O)NC(=S)NCc2ccc(-c3nc4ccccc4o3)cc2)cc1OC | -5 | ? | -16 | 21219* | 1
COc1cccc(N2CCN(C3CCCC(C)C3)CC2)c1 (centres undefined) | -4 | -4 | -5 | 24685* | -7
COc1ccc(CCNC(=S)NC2CCN(Cc3ccccc3)CC2)cc1OC | 6 | -1 | 1 | 4672 | 0
COc1ccc(N2C(=O)CSC2c2ccc3c(c2)OCO3)c(OC)c1 (centres undefined) | 1 | -1 | 4 | 4172 | -4
O=C(Nc1nnc(SCc2ccccc2)s1)c1cccs1 | 0 | 0 | 2 | 2670 | -2
COc1ccc(CC(=O)Nc2c3c(nn2-c2ccccc2C)CS(=O)C3)cc1 (centres undefined) | 0 | 0 | -1 | 20787* | 0
COc1ccccc1/C=C1\SC(=S)N(CCC(=O)NC2=NCCS2)C1=O | -4 | 3 | 172* | 2247 | 2
OCC[C@@H]1C[C@H](O)[C@@H](O)[C@]2(OCc3ccc4ccccc4c32)O1 | 4 | 0 | 7 | 2924 | 1
COc1ccc(C(CNC(=O)C2CCN(S(=O)(=O)c3ccc(F)cc3)CC2)N(C)C)cc1 (centres undefined) | 2 | 3 | + | 3363 | -2
COc1cccc(-c2csc(N3CCN(C(=S)Nc4ccccc4)CC3)n2)c1 | -12 | -2 | 3 | 10311 | -3
